For orientation: inhibition means the relative decrease from the control value, in per cent.

Molecules are shown by their SMILES. Values joined by “and” are separate entries in the source; they are usually repeats but may differ in a detail not shown here. Equal values may be shown once. Screen size: about 220,000 compounds; about 530 (0.24%) were called active. The list comes from a sample in which actives are over-represented; it also holds similar structures and randomly drawn compounds. Entries with a potency or affinity are not part of this list. Unmarked numbers belong to inactive results. Rule as the data show it: active = inhibition above about 13%; inconclusive = no clear call, values can overlap the other calls; inactive = below that.

For this assay, the target named is Bifunctional protein GlmU (Mycobacterium tuberculosis (strain ATCC 25618 / H37Rv)) (UniProt P9WMN3). Nature of the assay: inhibition of mycobacterial GlmU enzyme – biochemical, glucosamine-1-phosphate acetyltransferase (AID 1376).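 Also: 0% = complete reaction with vehicle and 100% = reaction without substrate.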 The conditions noted are these: M. tuberculosis GlmU acetyltransferase enzyme assay; active compounds read high;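 tested at 30 µM in the primary screen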.
Sequence of Bifunctional protein GlmU (Mycobacterium tuberculosis (strain ATCC 25618 / H37Rv)) (P9WMN3 whole entry, looked up): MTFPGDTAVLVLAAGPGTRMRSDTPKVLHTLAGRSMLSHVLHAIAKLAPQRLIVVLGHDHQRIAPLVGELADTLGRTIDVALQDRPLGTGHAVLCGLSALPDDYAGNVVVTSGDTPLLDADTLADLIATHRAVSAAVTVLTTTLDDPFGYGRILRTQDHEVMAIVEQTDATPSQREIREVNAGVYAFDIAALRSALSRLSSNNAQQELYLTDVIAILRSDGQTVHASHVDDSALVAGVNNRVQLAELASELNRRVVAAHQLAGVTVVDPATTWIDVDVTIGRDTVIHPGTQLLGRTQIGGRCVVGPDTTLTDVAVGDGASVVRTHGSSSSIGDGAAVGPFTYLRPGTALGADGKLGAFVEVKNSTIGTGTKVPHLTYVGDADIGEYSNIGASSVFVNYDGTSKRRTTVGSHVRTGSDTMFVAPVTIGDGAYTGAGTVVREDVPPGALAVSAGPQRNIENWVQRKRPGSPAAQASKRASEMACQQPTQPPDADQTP
On to `Cc1oc(C(C)(C)C)cc1C(=O)N1CCN(C(c2ccccc2)c2ccccc2)CC1`, for which the inhibition was -0.86%.
Next, `CCCCn1c(SCC(=O)N2CCCCC2C)nc2cc(S(N)(=O)=O)ccc21` (stereo unspecified): -1.4%.
In the case of `COC(=O)c1nnn(-c2nc(N3CCOCC3)nc(N3CCOCC3)n2)c1C` it was 0.09%; in that of `Oc1ccccc1/C=N/NC1=NCCCCC1`, -2.12%.
Next, `CC(C)(C)N1CC(C(=O)O)CC1=O` (stereo unspecified): 6.47%.
For the molecule `CCn1ncc2c(OCc3ccc(C#N)cc3)cc(C)nc21`, the inhibition is 13% (active).
Regarding `O=C1C2C3C=CC(C3)C2C(=O)N1CCCCN1C(=O)C2C3C=CC(C3)C2C1=O` (stereo unspecified), the inhibition is 4.77%.
Next, `Oc1cccc(/C=N/NC(=S)Nc2cccnc2)c1O`: 5.05%; `Cc1cc(NC(=O)C2CCCCC2C(=O)O)no1` (stereo unspecified): -2.61%; `O=C(CN(CC1CCCO1)S(=O)(=O)c1ccc(S(=O)(=O)NCC2CCCO2)cc1)Nc1ccccc1` (stereo unspecified): 5.97%.
In the case of `Cn1cccc1/C=C1/C(=O)NC(=O)N(Cc2ccc(F)cc2)C1=O` it was -4.26%; in that of `COc1ccc(C2CC(c3ccc(OC)cc3)n3nc(N)nc3N2)cc1` (stereo unspecified), 1.16%.
Next, `CC(C)(CNc1ccc([N+](=O)[O-])cc1Cl)CNS(C)(=O)=O`: -2.7%; `O=C(NNC(=S)NC(=O)c1cccnc1)c1ccc(F)cc1`: 13.5% (active); `CSc1nc(Cl)cc(N2CCOCC2)n1`: 3.3%.
On to `O=C(Nc1ccc(Cl)cc1)c1ccc2nsnc2c1`, for which the inhibition is 4.02%.
In the case of `COc1cc(/C=C(\C#N)C(=O)NCC2CCCO2)ccc1OCC(=O)O` (stereo unspecified) it was -0.12%; in that of `Oc1ccc(N=Nc2ccc(Br)cc2)c(O)c1`, 7.96%; in that of `O=C1CCC(=O)N1CNc1ccc(Oc2ccccc2)cc1`, 4.2%.
Next, `CCn1cc(/C=C2/SC(=S)NC2=O)c(C)n1`: 13.2% (active); `CCn1c(SCC(=O)c2ccc(Cl)cc2)nnc1-c1cccs1`: -2.46%.
Next, `COc1ccc(N2C(=O)CC(C3CCCO3)C2=O)cc1` (stereo unspecified): 6.39%.
Turning to `Cc1cc(C=O)c(C)n1-c1cccc(C(=O)O)c1`, the inhibition was 6.93%.
In the case of `COc1ccccc1N1C(=N)S/C(=C\c2ccc(-c3ccccc3C(=O)O)o2)C1=O`, the inhibition was 8.5%.
In the case of `O=C1CN(/N=C/c2ccc([N+](=O)[O-])o2)C(=O)N1` it was 0.61%; in that of `CC(C)(C)C(=O)COC(=O)c1cccc(NC(=O)c2ccco2)c1`, 3.57%.
In the case of `O=C1N=C(N2CCOCC2)S/C1=C1\C(=O)N(Cc2ccccc2)c2ccccc21` it was 0.6%; in that of `COC(=O)c1ccc(N=NNc2ccccc2)cc1`, 4.94%.
In the case of `O=C(CNc1cccc(C(F)(F)F)c1)N/N=C/c1cn(-c2ccccc2)nc1-c1ccccc1` it was -4.25%; in that of `Clc1ccc(CSc2nnc(Cn3cnc4ccccc43)o2)cc1`, 15% (active); in that of `Cn1ccnc1Sc1cc(NCCCO)c([N+](=O)[O-])c2nonc12`, 3.47%.
Regarding `O=C1/C(=C/c2cccc(Br)c2)SC(=S)N1/N=C/c1cc([N+](=O)[O-])ccc1O`, the inhibition was -5.24%.
In the case of `Cc1c(N=C2C=C(Br)C(=O)C(Br)=C2)c(=O)n(-c2ccccc2)n1C` it was 14.5% (active).
In the case of `COC(=O)N/N=C/c1c(C)nn(-c2cccc(Cl)c2)c1Cl` it was -2.28%.
In the case of `COC(=O)C1(CO)NC(c2cccs2)C2C(=O)N(c3ccccc3)C(=O)C21` (stereo unspecified) it was -2.08%; in that of `CCn1c2ccc(Cl)cc2c2nc3ccccc3nc21`, 2.14%.
For `O=C(CN1CCN(Cc2ccccc2)CC1)N/N=C/c1cccnc1`, the inhibition is 1.02%.
As to `CCOC(=O)c1[nH]c(=O)[nH]c1CN(Cc1ccco1)Cc1[nH]c(=O)[nH]c1C(=O)OCC`, the inhibition was 2.03%.
In the case of `Cc1ccc(/C=C2/NC(=O)N(Cc3ccccc3)C2=O)o1` it was -1.11%; in that of `COc1ccc(C(C(=O)NC(C)(C)C)N(Cc2ccc(C)cc2)C(=O)CCC(=O)Nc2cc(C)on2)cc1` (stereo unspecified), 5.39%.
Next, `Cc1ccc(C)n1-c1cccc(C(=O)O)c1`: 23.5% (active).
With `N#CC(C#N)=Cc1cccn1-c1ccc(S(N)(=O)=O)cc1`, the inhibition is -1.86%.
As for `CC(=O)N1N=C(c2cccs2)CC1c1cccs1` (stereo unspecified), the inhibition was -7.39%.
Next, `CCOc1cc(/C=C2/C(=O)ON=C2C)ccc1OCc1ccccc1F`: -0.49%; `Nc1nc(CN2CCN(C(c3ccccc3)c3ccccc3)CC2)nc(Nc2ccccc2)n1`: -2.82%.
In the case of `CCN(CC)C(=O)c1[nH]cnc1C(=O)N[C@@H](C)C(=O)OC(C)(C)C` it was -5.07%; in that of `CC1=C(C#N)C(=O)N(C2CCS(=O)(=O)C2)C(=O)/C1=C\c1ccc(C)o1` (stereo unspecified), 5.88%.
`N#CC12CCCCC1CC1CCCCC1(C#N)N2CCO` (stereo unspecified): the inhibition was 0.23%.
In the case of `Cc1ccc2c(c1)sc1nc(=O)n(-c3ccccc3)c(=O)n12` it was 4.71%; in that of `CCC(C)(NC(=O)c1ccccn1)C(=O)NC1CCCC1` (stereo unspecified), -1.49%.
In the case of `O=C(Cc1c[nH]c2ccccc12)Nc1nccs1` it was 3.72%; in that of `CCn1c(-c2ccccc2)ccc(C#N)c1=O`, 14.1% (active).
In the case of `COc1cc2cccc(OC)c(=O)c2c(O)c1OC` it was -3.83%; in that of `COC(=O)c1cc(C#N)c(Oc2ccccc2)nc1C`, 0.33%; in that of `C=CCOc1c(CNc2cccc(C(=O)O)c2)cccc1OCC`, 17.6% (active).
For the molecule `CC(=O)c1cc(F)c(N2CCN(C(=O)COc3ccccc3F)CC2)cc1C`, the inhibition is 1.65%.
Take `COc1ccc(Nc2nnc(SCc3cc([N+](=O)[O-])cc4c3OCOC4)s2)cc1`: the inhibition was -5.67%.
In the case of `COc1cc2c(cc1OC)C(c1ccccc1O)N(C1CC(=O)N(c3ccccc3)C1=O)CC2` (stereo unspecified) it was 2.68%.
In the case of `COC(=O)Cc1ccc(NC(=S)NCCSc2ccc(Cl)cc2)cc1` it was 3.25%; in that of `N#CC1=C(N)Oc2c(oc(CO)cc2=O)C1c1ccsc1` (stereo unspecified), -2.69%.
In the case of `Fc1ccc(OCc2nn3cnnc3s2)cc1` it was 18.4% (active); in that of `O=C(NCCCN1CCOCC1)c1sc2cc(F)ccc2c1Cl`, -2.73%.
On to `N#Cc1c2c(c(NCCCN3CCOCC3)n3c1nc1ccccc13)CCC2`, for which the inhibition is 13.8% (active).
In the case of `CCc1cccc(CC)c1NC(=O)COC(=O)c1ccccc1-c1nc2ccccc2s1` it was -1.43%; in that of `CCC(=NC(C)c1ccccc1)c1c(O)n(C)c(=O)n(C)c1=O` (stereo unspecified), -3.09%.
In the case of `Cc1cc(=O)oc2cc(OCC#N)ccc12` it was -3.06%; in that of `COc1cccc(-c2nnc(SCCC(=O)O)n2C)c1`, -2.35%.
In the case of `Cc1nc2nc3c(cn2n1)C(=O)CC(c1ccccc1)C3` (stereo unspecified) it was 15% (active); in that of `Cc1ccc(S(=O)(=O)N2CCCOC2CNC(=O)C(=O)NC2CCCCC2)cc1` (stereo unspecified), -5.78%; in that of `Cc1ccc(Oc2ccc(OCC(=O)OC3CCS(=O)(=O)C3)cc2)cc1` (stereo unspecified), -1.4%.
For the molecule `CCC(=O)Nc1c(C)cc(C)cc1Cl`, the inhibition was 2.67%.
Next, `O=C(CCC(=O)c1cccs1)Nc1nnc(C2CC2)s1`: 2.51%.
Take `CSc1ccccc1NC(=O)Nc1ccc(Cl)cc1`: the inhibition was 1.07%.
In the case of `CCNc1nc(N2CCCCC2)nc(-n2nnc(C(=O)OCC)c2C)n1` it was 13.5% (active).
Next, `COc1ccc(C(c2c(O)c3ccccc3oc2=O)c2c(C)n(C)n(-c3ccccc3)c2=O)cc1` (stereo unspecified): 1.51%; `Cc1ccc(NC(=O)CN(C)C(=O)c2ccc(S(=O)(=O)N(C)c3ccccc3)cc2)cc1`: 2.55%; `Cc1ccc2nc(-c3ccc(NC(=O)CSCC(=O)O)cc3)sc2c1`: 4.5%.
Turning to `CCOC(=O)N1CCN(c2c(NCc3ccc(N(C)C)cc3)c(=O)c2=O)CC1`, the inhibition is -1.67%.
Next, `COc1cc(/C=C2\CC/C(=C\c3cc(OC)c(OC)c(OC)c3)C2=O)cc(OC)c1OC`: -2%; `C/C=C/C(=O)N1CC2(CC(c3cccc(NC(=O)/C(C)=C/C)c3)=NO2)C[C@H]1C(N)=O` (stereo partly specified): 3.31%; `Cc1nn(Cc2ccc([N+](=O)[O-])cc2)c(=O)n1N(C)c1ncc(C(F)(F)F)cc1Cl`: 13.8% (active).
Turning to `Cn1c(=O)c2c(nc(SCC(=O)NC34CC5CC(CC(C5)C3)C4)n2C)n(C)c1=O`, the inhibition is -0.07%.
Next, `Cc1sc2nc(SCC(=O)NCCO)n(C)c(=O)c2c1C`: 3.09%.
On to `Cc1cccc(N2CCN(C(=O)N3CCOCC3)CC2)c1C`, for which the inhibition is 13.8% (active).
As to `Cc1ccc(SC(C)c2nc(-c3ccncc3)no2)cc1` (stereo unspecified), the inhibition was 5.19%.
Next, `Cc1cc(NC(=O)Cc2ccccc2)c2ccccc2n1`: -0.11%; `O=C(O)c1ccc2c3c(cccc13)C(=O)N(c1ccccc1)C2=O`: 5.53%.
In the case of `Cc1ccc(NC(=O)CN2C(=O)S/C(=C/c3ccc(-c4cccc(C(=O)O)c4)o3)C2=O)cc1` it was 13.1% (active); in that of `CCCNC(=O)Cn1cnc2sc(C(=O)Nc3cc(OC)c(OC)c(OC)c3)c(C)c2c1=O`, 1.29%; in that of `N=C1/C(=C\c2ccc(-c3cccc(Cl)c3)o2)C(=O)N=C2SC=C(c3ccccc3)N12`, -2.27%.
In the case of `Cc1c(-c2ccco2)[n+](=O)c2c(n1[O-])CCCCC2` it was 3.97%.
For `COc1ccc(C=C2C(=O)c3ccccc3C2=O)cc1O`, the inhibition was 9.53%.
In the case of `Cc1cc(C)c(Nc2cc(S(=O)(=O)O)c(N)c3c2C(=O)c2ccccc2C3=O)c(C)c1` it was 17.5% (active).
In the case of `CCOC(=O)c1nc2sc3c(c2c(=O)[nH]1)CCCC3` it was 4.84% and 1.97%.
Next, `Cc1ccccc1Nc1nc(N)nc(COC(=O)c2cccn2C)n1`: 2.68%.
On to `COc1ccc(OC)c(NC(=O)NC2(C(F)(F)F)Oc3ccccc3O2)c1`, for which the inhibition was -3.98%.

Values taken from PubChem BioAssay AID1376 (SRMLSC, 2008).
